This is a sample that favours compounds with a hit; in the whole collection about 2.4% have one here.
D2 PAM-1: Beta-Arrestin HTS for Positive Allosteric Modulators of the Human D2 Dopamine Receptor: Potentiators; D(2) dopamine receptor (Homo sapiens), P14416; DiscoveRx D2 beta-arrestin cells, luminescence, 90 min; 100% = 57 uM dopamine signal; potentiation, % (no concentration beside the values); 0.23% of 360,000 active; AID 624464, 2012; in the data active = potentiation above about 50%; inconclusive = mostly about 30% to 49%
Target sequence (P14416 whole entry, looked up): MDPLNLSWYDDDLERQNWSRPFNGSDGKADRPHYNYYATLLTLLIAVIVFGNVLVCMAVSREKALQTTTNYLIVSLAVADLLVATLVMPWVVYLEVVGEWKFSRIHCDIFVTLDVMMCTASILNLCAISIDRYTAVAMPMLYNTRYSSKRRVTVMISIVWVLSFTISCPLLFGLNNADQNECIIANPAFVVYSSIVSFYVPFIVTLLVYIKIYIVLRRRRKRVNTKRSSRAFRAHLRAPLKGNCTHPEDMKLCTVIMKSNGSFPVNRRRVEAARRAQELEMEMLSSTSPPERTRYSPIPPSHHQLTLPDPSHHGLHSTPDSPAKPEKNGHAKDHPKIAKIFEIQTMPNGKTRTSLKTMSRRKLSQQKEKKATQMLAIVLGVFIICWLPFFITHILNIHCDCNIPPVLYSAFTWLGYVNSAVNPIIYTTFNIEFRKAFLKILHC
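PathHunter D2 cells, attached overnight at 37 deg C, received compound in DMSO plus dopamine at EC20 (50 nM final) for 90 min at 37 deg C. Beta-arrestin recruitment was read as luminescence after 1 h with detection reagent at ambient temperature.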
D2 ag-1: HTS Assay for Allosteric Agonists of the Human D2 Dopamine Receptor: Primary Screen for Agonists | D(2) dopamine receptor (Homo sapiens), P14416 | HEK293 T-REx D2 cells, calcium flux agonist mode | activation, % at 2 µM | 0.53% of 340,000 active;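 active = activation over 3 SD above normal in the single-dose calcium agonist read, cut at about 30% in these data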; also: 0% is about no effect
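Agonism is scored from calcium flux in a force-coupled, inducible HEK293 cell line expressing D2, read kinetically for 180 s after compound addition against dopamine controls.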
D2 PAM-2: HTS Assay for Positive Allosteric Modulators of the Human D2 Dopamine Receptor: Primary Screen for Potentiators; 0.34% of 340,000 active; HEK293 T-REx D2, calcium flux, EC20 dopamine potentiation; AID 485347, 2010; potentiation, % at 10 µM; D(2) dopamine receptor (Homo sapiens), P14416;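 active = potentiation over 3 SD above the plate norm, cut at about 30% in these data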; also: 0% is about no effect
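Primary screen. Calcium kinetics in induced HEK293 T-REx D2 cells: compound pre-addition 180 s, EC20 dopamine, 180 s more.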
D2 antag: HTS Assay for Allosteric Antagonists of the Human D2 Dopamine Receptor: Primary Screen for Antagonists; D(2) dopamine receptor (Homo sapiens), P14416; HEK293 TREx D2 cells, calcium flux, dopamine EC80; inhibition, % at 10 µM; 2% of 340,000 active; in the data active = inhibition above about 30%; inactive = below that, where a call was filed; also: 0% is about no effect
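Tetracycline-induced HEK293 T-REx cells expressing D2 force-coupled to calcium signalling were dye-loaded, exposed to compound for 180 s, then challenged with an EC80 of dopamine; calcium flux was followed kinetically for a further 180 s.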
D2 ag-2: Beta-Arrestin HTS for Positive Allosteric Modulators of the Human D2 Dopamine Receptor: Agonists | AID 624465, 2012 | activation, % (concentration not given with the values) | 0.084% of 360,000 active | D(2) dopamine receptor (Homo sapiens), P14416 | DiscoveRx PathHunter D2 beta-arrestin, luminescence, 90 min; 100% = 57 uM dopamine signal; in the data active = activation above about 40%; inconclusive = between about 15% and that limit
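Agonist mode: compounds alone added to overnight-plated D2 PathHunter cells for 90 min at 37 C, with 57 uM final dopamine (EC100) defining full response. Beta-arrestin recruitment detected by chemiluminescent reagent, read after 1 h at ambient temperature.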
The depositor's hits bear a star; ? = inconclusive; / = not tested or not shown.

SMILES	D2 PAM-1	D2 ag-1	D2 PAM-2	D2 antag	D2 ag-2
COc1ccc(OC)c(CCNc2nc3ccccc3c3nc(-c4cccnc4)nn23)c1	/	0	11	/	/
CCOc1ccccc1NC(=O)c1nc2nc(C)cc(C(F)F)n2n1	/	1	-3	/	/
Cc1cc(=O)[nH]c(NN=C2CCC(C(C)(C)C)CC2)n1 (stereo not drawn)	-9	1	32*	2	-2
Cc1ccccc1NC(=O)Cc1nc(COC(=O)CCc2ccccc2)cs1	0	-1	4	15	-2
O=C(NN1CCOCC1)c1ccccc1Br	-2	1	33*	11	-2
Cc1ccc(-c2nc3cnccn3c2Nc2ccc3c(c2)OCO3)o1	9	1	-5	36*	5
CN(C)S(=O)(=O)N1CCc2ccc(NC(=O)C3CCCO3)cc2C1 (stereo not drawn)	-5	1	0	31*	-1
CC(NC(=O)c1ccco1)C(=O)N1CCN(c2ccccc2)CC1 (stereo not drawn)	9	1	-11	-4	1
CCc1nc(C)cn1S(=O)(=O)c1cc(Br)c(C)cc1OC	-12	-1	18	-7	-1
Brc1ccccc1OCCCN1CCCCCC1	-16	0	-18	46*	-2
COC(=O)c1ccc(NC(=O)c2cn(-c3ccccc3)nc2-c2ccncc2)cc1	-13	0	-19	91*	4
Cc1nnc(Sc2nc3c(c(=O)[nH]c(=O)n3C)n2CCc2ccccc2)s1	-1	-1	2	50*	5
O=C(NC1CCCC1)c1sc(=S)n2c1[nH]c(=O)c1ccccc12	-14	4	-3	9	-1
O=C(Nc1ccccc1-c1ccccc1)NC1CC2CCCC(C1)N2CCc1ccccc1 (stereo not drawn)	-10	0	-18	8	-5
CC(C)c1ccccc1OCCCN1CCCC1	-7	0	-14	65*	5
CCCn1cnc2c(SCc3ccccc3Cl)nc(N)nc21	11	/	/	/	-3
COc1ccc(Cn2ccc3nc(C)c(C(=O)Nc4ccc(OC)cc4OC)cc3c2=O)cc1	/	-1	2	/	/
O=C(COc1cccnc1[N+](=O)[O-])Nc1ccc(F)cc1	-1	/	/	/	-1
COCCn1c(C)cc(C(=O)Cn2nc(C(=O)O)c3ccccc3c2=O)c1C	-8	1	-1	32*	3
CN(C)c1ccc(C(CNC(=O)c2ccccc2)N2CCc3ccccc32)cc1 (stereo not drawn)	/	0	-2	/	/
Cc1ccc(NCC(=O)N/N=C/c2ccncc2)cc1	-2	-2	4	49*	-1
COc1ccc(OC)c(N(C(=O)c2ccco2)C(C(=O)NC2CCCC2)c2cc(OC)c(OC)c(OC)c2)c1 (stereo not drawn)	3	1	-1	36*	1
O=C(Cn1cccc1C(=O)c1ccccc1)NCCN1CCOCC1	-4	1	-15	55*	-2
O=C(N/N=C/c1cccnc1)C1CCCCC1	-6	0	32*	-19	0
O=C(CN1C=NS(=O)(=O)c2ccccc21)Nc1ccc(Br)cc1	/	0	/	/	/
SMILES	D2 PAM-1	D2 ag-1	D2 PAM-2	D2 antag	D2 ag-2
Clc1cccc2c1CCN(Cc1nc(-c3cnccn3)no1)C2	-2	1	-11	40*	-5
COc1cc(C(=O)NC2CCCc3ccccc32)cc(OC)c1C (stereo not drawn)	-4	-3	/	55*	1
COC(=O)c1ccccc1NC(=O)c1nc(-c2ccc(Cl)cc2)n2c1CCCCC2	/	0	-10	/	/
Cn1c(CNC(=O)CSc2nc(-c3ccccc3F)nc3cc(=O)[nH]n23)nc2ccccc21	/	0	-9	/	/
C/C(=N\OCc1cccc(C(=O)O)c1)c1ccc(Cl)cc1	0	0	8	56*	-1
COc1nc(OC)nc(N2CCC(C(=O)NCC3CCCCC3)CC2)n1	-4	-1	14	-5	0
CS(=O)(=O)Oc1ccc2c(c1)O/C(=C\C=C\c1ccccc1)C2=O	-3	3	-3	38*	3
Cc1onc(-c2ccc(Cl)cc2Cl)c1C(=O)/C=C/N(C)C	-13	0	-1	16	-4
COc1cc(S(=O)(=O)NC2CCSc3ccccc32)ccc1NC(C)=O (stereo not drawn)	-5	-2	33*	6	-2
O=C(c1cc2nc(-c3cccs3)cc(C(F)(F)Cl)n2n1)N1CCCc2ccccc21	-6	0	13	19	-5
CNC(=S)NC1CC2CCCC(C1)N2Cc1ccco1 (stereo not drawn)	-21	-1	-11	-8	-1
Cc1cccc(C(=O)NCCCNC(=O)c2cccc(C)c2)c1	-13	0	-6	7	-3
CC1C(=O)N(Cc2ccc([N+](=O)[O-])cc2)c2ccccc2N1C(=O)c1c(F)cccc1F (stereo not drawn)	8	-1	-4	-6	4
C/C(=N\NC(=O)CN(c1ccccc1)S(C)(=O)=O)c1ccccc1O	-17	0	-20	44*	0
O=C(NCc1ccccc1)c1n[nH]nc1-c1ccccc1O	-8	0	8	31*	0
COCc1c(C(=O)N/N=C\c2cccs2)nnn1-c1nonc1N	-3	1	5	5	-1
Cc1ccc(-c2nnc(NC(=O)Cc3ccc(F)cc3)o2)c(C)c1	-21	-1	-27	67*	-4
O=C(Nc1nc2c(s1)CN(Cc1ccccc1)CC2)C1CCC1	-7	2	-2	51*	-1
C[C@@H](C(=O)NC1CCN(Cc2ccccc2)CC1)N1C(=O)N2CCc3c([nH]c4ccccc34)[C@@]2(C)C1=O	-86	0	-17	-23	-4
N/C(=N\OS(=O)(=O)c1ccc(Br)cc1)c1ccncc1	95*	0	-7	-3	?
CCOC(=O)CCNC(=O)Nc1ccc2nc(C)n(Cc3cccc(Cl)c3)c(=O)c2c1	7	-2	35*	-15	0
Cc1ccccc1-c1noc(N)c1C#N	76*	0	-8	13	13
CCOc1ccc(-c2cccc(NS(=O)(=O)c3ccccc3C(F)(F)F)c2)nn1	/	0	0	/	/

Screens: PubChem, National Center for Advancing Translational Sciences (NCATS)
